Here are results for 70 compounds from PubChem BioAssay AID1159577 (Broad Institute, 2015).

The structures appear in SMILES notation. The campaign covered roughly 1,300 compounds. About 240 (18%) were called active. Not shown: some 8% with an inconclusive outcome. The rule behind the calls is not given here. Not all results are given here. A call without a number means that no potency is given here. Potency and affinity values are given separately.

The assay can be described thus: HepG2 cell cytotoxicity, dose response, cytotoxicity control, cherry-picked samples (AID 1159577). As to conditions: HepG2 cytotoxicity counterscreen, plate reader; series mostly up to 19.5 µM. For orientation: The purpose of a counterscreen is to sort out artefacts and off-target activity.
Take `COc1cccc(NC(=O)N(C)C[C@H]2Oc3ncc(/C=C/c4ccccc4)cc3C(=O)N([C@@H](C)CO)C[C@@H]2C)c1`: the compound was classed as inactive.

As to `COc1cccc(S(=O)(=O)N2CCC3(CC2)CN[C@@H](CO)c2[nH]c4cc(OC)ccc4c23)c1`, the call was inactive. The entry for `COc1ccc(CN2C[C@H](C)[C@H](OC)CN(C)C(=O)c3cc(NC(=O)c4nc5ccccc5s4)ccc3OC[C@@H]2C)cc1` is “inactive”; for `C[C@@H]1CN([C@H](C)CO)C(=O)c2cccc(NC(=O)c3nc4ccccc4s3)c2O[C@H]1CN(C)C(=O)NC1CCCCC1` it is “inactive”; for `C[C@@H]1CN([C@H](C)CO)C(=O)c2c(c3ccccc3n2C)-c2ccccc2CO[C@H]1CN(C)S(=O)(=O)c1ccsc1` it is “inactive”. In the case of `CCCNC(=O)N1CC2(CCN(C(=O)CN(C)C)CC2)c2c(n(C)c3cc(OC)ccc23)[C@H]1CO`, the result was inactive. The entry for `CCC(=O)N1CC2(CCN(Cc3ccc(Cl)cc3)CC2)c2c(n(C)c3cc(OC)ccc23)[C@@H]1CO` is “inactive”. The same measure for `CC(C)(C)S(=O)N1Cc2cc(C(=O)N[C@@H]3CCN(Cc4ccccc4)C3)nc(-c3cccc(C#CCC4CCCC4)c3)c2[C@H]1CCO` (stereo not given in full): “inactive”; for `COc1ccc(C#Cc2ccc3c(c2)O[C@@H](CN(C)C(=O)Nc2cccc(OC)c2)[C@H](C)CN([C@@H](C)CO)S3(=O)=O)cc1`: “inactive”; for `CO[C@@H]1CN(C)C(=O)c2cc(NC(=O)NC3CCCCC3)ccc2OC[C@@H](C)N(CCc2ccccc2)C[C@H]1C`: “inactive”. The same measure for `COc1ccc2c3c([nH]c2c1)[C@@H](CO)N(Cc1cccc(F)c1)CC31CCN(Cc2ccccn2)CC1`: “inactive”; for `COc1ccc(C#Cc2ccc([C@H]3[C@@H](CO)N4CCCCN(C(=O)Nc5ccccc5F)C[C@@H]34)cc2)cc1`: “inactive”; for `COc1ccc(C#Cc2ccc([C@@H]3[C@@H](CO)N4CCCCN(C(=O)Nc5ccccc5F)C[C@@H]34)cc2)cc1`: “inactive”. Consider `N#C[C@@H]1[C@@H](c2ccccc2-c2ccccc2F)[C@H](CO)N1C(=O)C1CC1`, for which the result was inactive. The entry for `COCc1cn([C@@H]2C[C@@H]3O[C@@H](CO)CC[C@@H]3O[C@@H]2CCc2ccc(-c3ccc(OC)cc3)cc2)nn1` is “inactive”. The entry for `O=C(Nc1cccc(F)c1)N[C@@H]1CC[C@@H](CCNS(=O)(=O)c2cccc(Cl)c2)O[C@@H]1CO` is “inactive”; for `CC(C)NC(=O)N1[C@H](C#N)[C@H](c2ccc(-c3ccc(F)cc3)cc2)[C@@H]1CO` it is “inactive”; for `COc1ccc(-c2ccccc2[C@H]2[C@@H](C#N)N(C(=O)NC(C)C)[C@H]2CO)cc1` it is “inactive”.

`COc1ccc(-c2ccc([C@H]3[C@H](C#N)N(C(=O)c4cccc(F)c4)[C@H]3CO)cc2)cc1`: the call was inactive. The same measure for `CC(C)NC(=O)N1[C@H](C#N)[C@H](c2ccccc2-c2ccc(F)cc2)[C@@H]1CO`: “inactive”; for `CC(C)NC(=O)N1[C@H](C#N)[C@H](c2ccc(C#CC3CCCC3)cc2)[C@@H]1CO`: “inactive”; for `CCCNC(=O)N1[C@H](C#N)[C@H](c2ccc(-c3cccc(OC)c3)cc2)[C@@H]1CO`: “inactive”. The same measure for `C[C@H]1CN([C@@H](C)CO)C(=O)c2c(c3ccccc3n2C)-c2ccccc2CO[C@@H]1CN(C)S(=O)(=O)c1ccc(C(F)(F)F)cc1`: “inactive”.

`C[C@H]1CN([C@@H](C)CO)C(=O)c2cc(NC(=O)Cc3cn(C)c4ccccc34)ccc2O[C@H]1CN(C)S(=O)(=O)c1ccccc1`: the result was inactive.

As to `CO[C@H]1CN(C)C(=O)c2cc(NC(=O)c3ccc(F)cc3)ccc2OC[C@H](C)N(C(=O)c2ccc(F)cc2)C[C@H]1C`, the outcome was inactive. As to `O=C(c1ccccn1)N1CC(=O)N2[C@H](CO)[C@@H](c3ccc(C#CCc4ccccc4)cc3)[C@@H]2C1`, the compound was called inactive. `CCCNC(=O)c1cc2c(c(-c3cccc(-c4cc5ccccc5o4)c3)n1)[C@@H](CCO)N(C(=O)NC(C)C)C2`: the compound was classed as inactive. As for `N#Cc1ccc(-c2ccc(C3[C@@H]4CN(C(=O)C5CCC5)C[C@H]3N4)cc2)cc1` (stereo not given in full), the outcome was inactive. The same measure for `O=C(C1CCC1)N1C[C@@H]2N[C@H](C1)C2c1ccc(-c2ccccc2F)cc1` (stereo not given in full): “inactive”. As to `C/C=C/c1ccc([C@H]2[C@H](CO)N(S(=O)(=O)Cc3ccccc3)C23CN(C(=O)C2CCCC2)C3)cc1`, the result was inactive.

As for `CCCNC(=O)N1CCC2(CC1)CN(Cc1cccc(F)c1)[C@@H](CO)c1[nH]c3cc(OC)ccc3c12`, the result was inactive. The same measure for `C[C@@H]1CN([C@@H](C)CO)C(=O)c2cccc(NC(=O)C3CC3)c2O[C@H]1CN(C)Cc1ccc(-c2ccccc2)cc1`: “inactive”; for `C[C@H](CO)N1C[C@H](C)[C@H](CN(C)S(=O)(=O)c2ccccc2)Oc2ccc(NC(=O)Cc3cn(C)c4ccccc34)cc2C1=O`: “inactive”; for `C[C@H]1CN([C@@H](C)CO)S(=O)(=O)c2ccc(C#Cc3ccccc3F)cc2O[C@@H]1CN(C)C(=O)c1ccc2c(c1)OCO2`: “inactive”. The entry for `CO[C@H]1CN(C)C(=O)c2cc(NC(C)=O)ccc2OC[C@H](C)N(Cc2ccncc2)C[C@H]1C` is “inactive”; for `C[C@@H]1CN([C@@H](C)CO)C(=O)Cc2cc(NC(=O)NC3CCCCC3)ccc2O[C@H]1CN(C)C(=O)Nc1cccc2ccccc12` it is “inactive”. The same measure for `CCCC#Cc1ccc2c(c1)[C@H]1[C@H](CCN1Cc1ccccc1F)[C@@H](CO)N2`: “inactive”. Take `COc1ccc(C#Cc2ccc3c(c2)[C@H]2[C@H](CCN2Cc2ccncc2)[C@@H](CO)N3)cc1`: the outcome was inactive.

`COc1ccc(C#Cc2ccc3c(c2)[C@H]2[C@H](CCN2Cc2nccs2)[C@H](CO)N3)cc1`: the call was inactive. As to `COc1ccccc1-c1ccc2c(c1)[C@H]1[C@H](CCN1C(=O)C1CCCC1)[C@@H](CO)N2`, the compound was classed as inactive. The same measure for `COc1ccccc1-c1ccc2c(c1)[C@@H]1[C@@H](CCN1C(=O)C1CCCCC1)[C@@H](CO)N2`: “inactive”; for `COc1ccc(C#Cc2ccc3c(c2)[C@H]2[C@H](CCN2Cc2ccncc2)[C@H](CO)N3)cc1`: “inactive”. The entry for `OC[C@H]1CC[C@@H]2O[C@H](CCc3ccc(C#CCc4ccccc4)cc3)[C@H](n3cc(-c4ccccc4)nn3)C[C@@H]2O1` is “inactive”; for `O=C(Cc1cccnc1)N1CC[C@H]2[C@H](CO)Nc3ccc(C#Cc4cccc(F)c4)cc3[C@H]21` it is “inactive”; for `COCC(=O)N1[C@H](CO)[C@@H](c2ccccc2)C12CN(Cc1cc(F)ccc1F)C2` it is “inactive”. Take `COc1ccccc1-c1ccccc1[C@@H]1[C@@H](C#N)N(C(=O)C2CC2)[C@@H]1CO`: the compound was classed as inactive. In the case of `COc1ccc2c3c(n(C)c2c1)[C@@H](CO)N(CC1CCCCC1)CC31CCN(C(=O)CN(C)C)CC1`, the outcome was inactive. The entry for `COc1ccc(C#Cc2ccc3c(c2)[C@H]2[C@H](CCN2C(=O)C2CCCC2)[C@@H](CO)N3)cc1` is “inactive”; for `CCCNC(=O)N1[C@@H](C#N)[C@H](c2ccccc2-c2ccccc2F)[C@@H]1CO` it is “inactive”; for `COc1ccc(NC(=O)N(C)C[C@@H]2Oc3cc(-c4ccc(C)cc4)ccc3S(=O)(=O)N([C@@H](C)CO)C[C@H]2C)cc1` it is “inactive”. The entry for `COc1ccc2c3c(n(C)c2c1)[C@@H](CO)N(C(=O)Nc1ccc(F)cc1)CC31CN(C(=O)c2ccc3c(c2)OCO3)C1` is “inactive”. The same measure for `COc1ccc2c3c([nH]c2c1)[C@@H](CO)N(Cc1cc(F)ccc1F)CC31CN(C(=O)CN(C)C)C1`: “inactive”; for `CC(C)(C)[S@@](=O)N1Cc2cc(C(=O)NCCc3ccncc3)nc(-c3cccc(-c4ccccc4)c3)c2[C@H]1CCO`: “inactive”; for `COc1ccc2c3c(n(C)c2c1)[C@@H](CO)N(C(=O)C1CCCC1)CC31CN(C(=O)Nc2cccc(F)c2)C1`: “inactive”. Consider `N#C[C@H]1[C@@H](c2ccc(C#CC3CCCC3)cc2)[C@@H](CO)N1S(=O)(=O)Cc1ccccc1`, for which the outcome was inactive. The same measure for `CCCC#Cc1ccc([C@H]2[C@@H](CO)N(C(=O)C3CCCCC3)[C@H]2C#N)cc1`: “inactive”; for `COc1cccc(C#Cc2ccc([C@@H]3[C@@H](C#N)N(C(=O)c4ccccn4)[C@H]3CO)cc2)c1`: “inactive”; for `N#C[C@H]1[C@H](c2ccc(C#CC3CCCCC3)cc2)[C@@H](CO)N1S(=O)(=O)c1ccccc1`: “inactive”. The entry for `N#C[C@H]1[C@@H](c2ccc(C#CC3CC3)cc2)[C@H](CO)N1S(=O)(=O)c1ccccc1` is “inactive”; for `CCS(=O)(=O)N1[C@H](CO)[C@H](c2ccc(C#Cc3ccccc3F)cc2)[C@@H]1C#N` it is “inactive”.

Consider `COc1ccc(C#Cc2ccc3c(c2)[C@H]2[C@H](CCN2Cc2nccs2)[C@@H](CO)N3)cc1`, for which the result was inactive. The entry for `CCCN1C[C@@H](C)[C@H](OC)CN(C)C(=O)c2ccc(NC(=O)c3ccc4c(c3)OCO4)cc2OC[C@H]1C` is “inactive”. The same measure for `CC(C)(O)C#Cc1cccc(-c2nc(C(=O)N[C@@H]3CCN(Cc4ccccc4)C3)cc3c2[C@H](CCO)N(S(=O)C(C)(C)C)C3)c1` (stereo not given in full): “inactive”; for `CCCC#Cc1cnc2c(c1)C(=O)N([C@@H](C)CO)C[C@H](C)[C@H](CN(C)C(=O)Nc1cccc(F)c1)O2`: “inactive”. The same measure for `C[C@H](CO)N1C[C@H](C)[C@H](CN(C)S(=O)(=O)c2ccccc2)Oc2cc(C#Cc3ccncc3)ccc2S1(=O)=O`: “inactive”; for `C[C@@H]1CN([C@@H](C)CO)C(=O)c2cccc(NC(=O)c3cnccn3)c2O[C@@H]1CN(C)Cc1ccc(C(F)(F)F)cc1`: “inactive”; for `CC(C)(C)S(=O)N1Cc2cc(C(=O)NCc3ccc4c(c3)OCO4)nc(-c3cccc(C#CCC4CCCC4)c3)c2[C@@H]1CCO` (stereo not given in full): “inactive”. For the compound `COc1ccc(-c2ccc([C@@H]3[C@@H](CO)N4C(=O)CN(C(=O)C5CCCC5)C[C@@H]34)cc2)cc1`, the result was inactive. The same measure for `C[C@@H]1CN([C@@H](C)CO)C(=O)c2cccc(NC(=O)Nc3ccc4c(c3)OCO4)c2O[C@@H]1CN(C)C(=O)Nc1ccc2c(c1)OCO2`: “inactive”; for `O=C(c1cccnc1)N1CC2(C1)[C@@H](c1ccccc1)[C@@H](CO)N2C(=O)CC1CC1`: “inactive”.
